Measured values published in the OligoGym collection.

Target: PITPNM3
Test: pooled miR-30 sensor sort-seq; sequence = guide strand
Conditions: shRNA
Further: reference of the scale not given here.

Sequence | sensor-assay potency score (higher = more potent)
TCTTCGTGGATCTCGATGCTTC | -0.715
TTCCTCGCTGTCTTCGTGGATC | -1.05
TTGCGCAGGATCATGCGCGAGT | -0.913
TTCAGGTGAGAGACAAGCGAGA | -0.748

Target: PKD2L1
Test: as above
Conditions: shRNA

Sequence | sensor-assay potency score (higher = more potent)
TTGTTGAAGCTGATGTACTTGA | -0.253
TTGTTGTACTGTGTCTGCCAGA | -0.963
TTCATCTTCAGGCTTCTTGGGT | -0.0602
TTGAATATCTTGATCCAGGCGA | 0.38
TTCAAAGATCTCTGAATCCTGA | 0.0945
TTGACTGTGCGGATTTGCCAGG | -0.754
TAGTAATAAGCACTGGAGCTTG | -0.791
TAGTAGAAGATGAAGACGCAGA | -0.533
TACTTGAATATCTTGATCCAGG | -0.611

Target: PKIA
Test: as above
Conditions: shRNA

Sequence | sensor-assay potency score (higher = more potent)
TAGAACTTCGTTGTGCATCTTC | 0.489
TAACATGATAATGAGCAGGTTC | 0.186
TTTACTGGGTGAACACTTGAGC | -0.0975
TTGTTCTGTAGAACTTCGTTGT | 0.279
TTTAACATGATAATGAGCAGGT | 0.937
TATTGCATTTCTTCTACCTGTT | 0.0658
TACAGGAAGAATCATCATCTAG | -0.916
TCATCATCTAGGTCGGAGCTAC | -0.746
TTTGTTCTGTAGAACTTCGTTG | 0.16
ATCTTCTTCACCTTCTGTCTTG | -0.736
TTCAAGGCTAATTCATTGCTGT | 0.0225
TCTTGTTGATATCAAGACCTGC | -0.396

Target: PKIG
Test: as above
Conditions: shRNA

Sequence | sensor-assay potency score (higher = more potent)
TTACAGTGTCTTGAAAGTGTAC | -0.626
TAGGTGTCACTTATCCTGGTGG | -0.436
TTGATTGTCAGCTCTCTCCATA | -0.293
TGGGGCGCTTCCCTCCACCTGT | -1.57
TGTCCGGTCACAGGAGATGAAG | -2.03
ATGTCAGGGACCGCATTCCGAC | -1.85
TTGCCAGCTTCCTTGTCTGGGG | -0.658
TAACATCTTGTGGTTACAGTGT | -0.118
TCAGGGACCGCATTCCGACGGC | -0.897
TTCCTCACGCTCACAGCCTCTG | -0.203
TCGAGTGCCAGCTCGCCCATGT | -1.07
TCACAGCCTCTGAGTCTCCCTG | -1.09

Target: PKLR
Test: as above
Conditions: shRNA

Sequence | sensor-assay potency score (higher = more potent)
TCGCTTGTCTCTGCCCTCGTTG | -1.2
TGTGGCACAGACAACAGGCTTG | -0.0127
TAGCTCCTCAAACAGCTGCCGG | -1.23
